Compounds with a hit are over-represented: about 19% of the library has one in this group of screens.
TDP1 cell noCPT: qHTS for Inhibitors of human tyrosyl-DNA phosphodiesterase 1 (TDP1): qHTS in cells in absence of CPT; DT40 Tdp1-/- hTDP1 cells, no CPT, ATP luminescence, 48 h; Potency, µM (doses to about 46.2 µM), without a hit: at the highest dose activity change, negative = growth inhibition, most hits filed as inhibitors; 420,000 tested, 15% active; also: potency is read from the fitted curve at half-maximal effect; nearly all actives have a fitted effect of over 55% in size
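Growth kinetics read by CellTiter-Glo luminescence after ≥48 hr at 37 °C. Cells: DT40 Tdp1-/- stably carrying human TDP1, 400 per well, compound exposure in the absence of CPT (DMSO vehicle).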
TDP1 block: inhibitors of human tyrosyl-DNA phosphodiesterase TDP1 | Potency, µM (top dose mostly 130 µM), for the others: top-dose activity change, negative = inhibition, hits mostly inhibitors | 350,000 tested, 0.28% active | recombinant TDP1, AlphaScreen DNA substrate cleavage; also: potency is read from the fitted curve at half-maximal effect; nearly all actives have a fitted effect of over 40% in size
Target sequence (Q9NUW8 whole entry, looked up): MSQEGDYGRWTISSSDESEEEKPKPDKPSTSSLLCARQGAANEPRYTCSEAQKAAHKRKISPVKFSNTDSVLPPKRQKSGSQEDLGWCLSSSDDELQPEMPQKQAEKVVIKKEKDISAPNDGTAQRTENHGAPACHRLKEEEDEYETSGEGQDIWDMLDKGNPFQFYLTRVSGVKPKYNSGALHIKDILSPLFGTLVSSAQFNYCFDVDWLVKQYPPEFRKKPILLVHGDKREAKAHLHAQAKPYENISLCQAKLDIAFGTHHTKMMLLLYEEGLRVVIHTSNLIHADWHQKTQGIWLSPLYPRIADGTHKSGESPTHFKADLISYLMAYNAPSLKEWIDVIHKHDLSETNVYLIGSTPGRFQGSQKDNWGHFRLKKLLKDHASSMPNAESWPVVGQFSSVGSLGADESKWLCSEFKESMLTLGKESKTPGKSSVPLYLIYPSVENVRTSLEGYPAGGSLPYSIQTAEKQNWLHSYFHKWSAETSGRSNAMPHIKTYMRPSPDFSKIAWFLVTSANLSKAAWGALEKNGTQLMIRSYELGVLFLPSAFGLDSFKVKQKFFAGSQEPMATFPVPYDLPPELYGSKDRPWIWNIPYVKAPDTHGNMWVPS
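Compounds were preincubated with Tdp1 (1 nM final) for 15 min at room temperature before substrate (15 nM final) started a 5 min reaction; beads (10 ug/ml final) were then added for 10 min before AlphaScreen detection.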
DT40 TDP1 CPT: DT40-hTDP1 cell growth loss with CPT; chicken DT40 Tdp1-/-;hTDP1 cells + 20 nM CPT, ATP luminescence, 48 h; Potency, µM (doses to about 46.2 µM), without a hit: at the highest dose activity change, negative = growth inhibition, usual class: inhibitors; 420,000 tested, 12% active; also: potency is read from the fitted curve at half-maximal effect; nearly all actives have a fitted effect of over 55% in size
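Chicken DT40 Tdp1-/- cells complemented with human TDP1, 400 cells/well, exposed to compounds plus 20 nM camptothecin for at least 48 h at 37 C; viability read as ATP content by CellTiter-Glo luminescence.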
Giardia kill: kills Giardia lamblia; 340,000 tested, 0.15% active; AID 540267; activity change, % at 7.66 µM, hits read low; Giardia lamblia trophozoite viability; in the data active = activity change below about -80%; inconclusive = between about -30% and that limit;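 also: parasites exposed to compound for two days anaerobically before the ATP read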
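Viability, read as ATP luminescence: trophozoites at 100 cells/well, compound added, 48 hrs anaerobic at 37 deg C, then 15-30 min room-temperature development before reading.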
IL1B secr inh: blocks inflammasome-driven IL-1 beta release. THP-1 LPS/ATP IL-1B secretion, AlphaLISA, 16 h; active compounds read low. activity change, % at 57.5 µM. 360,000 tested, 4.7% active. AID 743279; in the data active = activity change below about -50%; inconclusive = mostly about -30% to -49%
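THP-1 cells pretreated 1 hr with compounds (up to 57.5 uM final), then stimulated with LPS (250 ng/mL final) plus ATP (1.25 mM final); secreted IL-1B measured by AlphaLISA after 16 hr, decreased signal indicating inhibition.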
ELG1 DNA repair: inhibitors of ELG1-dependent DNA repair in HEK293T cells | HEK293T ELG1-luciferase reporter, luminescence, 16 h; DNA damage induced by 5-fluorouridine | Potency, µM (top dose mostly 46.1 µM), without a hit: at the highest dose activity change, negative = inhibition, actives largely listed as inhibitors | 330,000 tested, 2.3% active | AID 504467; also: potency is read from the fitted curve at half-maximal effect; nearly all actives have a fitted effect of over 55% in size
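Luminescence from the luciferase reporter, measured 30 min after ONE-Glo reagent at room temperature, was the read-out. Beforehand, 2,000 cells per well were exposed for 16 hr at 37 °C to 5-fluorouridine together with compound or vehicle.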
* hit, by the source's call; [ ] = dose if it differs, or a comment. Unless noted, calls follow the shape of the dose curve; as a rule, active = well fitted curve in the direction sought with a large enough effect; inconclusive = small, poorly fitted or top-dose-only effect, or another doubt; inactive = no such curve, though single readings can be large; an effect the other way counts as inactive or inconclusive. % is scaled to controls: 0 for no effect and ±100 for the full control effect.

C/C(=N\O)c1ccn(S(=O)(=O)c2ccc(Cl)cc2)c1 was read as TDP1 cell noCPT 26µM*, TDP1 block 9%, DT40 TDP1 CPT inconclusive, Giardia kill 13, IL1B secr inh 0 and ELG1 DNA repair -10%.
O=C(C1=C[C@H](C2CC2)C[C@H](OCc2ccc(CO)cc2)O1)N1CCN(Cc2ccc3c(c2)OCO3)CC1 was read as TDP1 cell noCPT inconclusive, TDP1 block 3%, DT40 TDP1 CPT inconclusive, Giardia kill -6, IL1B secr inh 0 and ELG1 DNA repair 6.5µM*.
COc1cccc(-c2nc3nc(C)cc(C)n3c2NC2CCCC2)c1 was read as TDP1 cell noCPT inconclusive, DT40 TDP1 CPT inconclusive and IL1B secr inh -11.
`COc1ccc(NC(=O)CCCc2ccccc2)cc1OC` gave TDP1 cell noCPT -23%, TDP1 block 2%, DT40 TDP1 CPT 27%, Giardia kill -8, IL1B secr inh 4 and ELG1 DNA repair inconclusive.
`Cc1ccc(C)c(OCC(=O)Nc2ccc3c(c2)OCO3)c1C` gave TDP1 cell noCPT 18µM*, TDP1 block 1%, DT40 TDP1 CPT inconclusive, Giardia kill 74, IL1B secr inh 5 and ELG1 DNA repair -11%.
CC(C)(C)n1nnnc1C(c1ccc(Cl)cc1)N(Cc1cccnc1)Cc1ccco1 (stereo not drawn) was read as TDP1 cell noCPT -25%, TDP1 block 10%, DT40 TDP1 CPT 18µM*, Giardia kill 4, IL1B secr inh -24 and ELG1 DNA repair 6%.
COc1ccc2c(c1)OC(O)(C(F)F)CC2=O (stereo not drawn) was read as TDP1 cell noCPT -1%, TDP1 block 0%, DT40 TDP1 CPT -16%, Giardia kill -19, IL1B secr inh 15 and ELG1 DNA repair 1%.
`CCN(CC)C(CNC(=O)c1cc(=O)[nH]c2ccccc12)c1ccccc1Cl` (stereo not drawn) gave TDP1 cell noCPT -15%, DT40 TDP1 CPT -1%, Giardia kill 13, IL1B secr inh 4 and ELG1 DNA repair 0%.
Screening CC1CCC(Nc2nc3c(-c4ccc(Cl)cc4)nnn3c3ccccc23)CC1 (stereo not drawn) returned TDP1 cell noCPT -19%, TDP1 block 4% and DT40 TDP1 CPT 1%.
`COc1ccc(Cl)cc1NC(=O)c1cccc(-n2cnnn2)c1` gave TDP1 cell noCPT 0%, TDP1 block -10%, DT40 TDP1 CPT -2%, Giardia kill -3, IL1B secr inh -9 and ELG1 DNA repair -19%.
Screening CN(CC(=O)Nc1ccc(OC(F)(F)F)cc1)C(=O)c1ccccc1SCC(=O)N1CCCC1 returned TDP1 cell noCPT inconclusive, DT40 TDP1 CPT 23µM*, Giardia kill -1 and IL1B secr inh -7.
`CCc1c(C)nc(SCC(N)=O)c(C#N)c1C` gave TDP1 cell noCPT -10%, TDP1 block 0%, DT40 TDP1 CPT -12%, Giardia kill -8, IL1B secr inh 16 and ELG1 DNA repair -8%.
Screening O=[N+]([O-])c1cccc(/C=N/Nc2cc(N3CCOCC3)ncn2)c1 returned TDP1 cell noCPT inconclusive, DT40 TDP1 CPT inconclusive, Giardia kill -7, IL1B secr inh -68* and ELG1 DNA repair 13%.
Clc1ccc(CN2CCc3c([nH]c4ccccc34)C2)cc1Cl was read as TDP1 cell noCPT 15µM*, DT40 TDP1 CPT inconclusive, Giardia kill -5, IL1B secr inh -70* and ELG1 DNA repair inconclusive.
Screening COC(=O)c1cc(=O)n(Cc2ccc(F)cc2)c(=Nc2ccccc2)s1 returned TDP1 cell noCPT inconclusive, TDP1 block 5%, DT40 TDP1 CPT inconclusive, Giardia kill -8, IL1B secr inh inconclusive and ELG1 DNA repair inconclusive.
`CC1(C)C(=O)Nc2ccccc2N1C(=O)CSc1nc(-c2ccccc2)cs1` gave TDP1 cell noCPT 15µM*, TDP1 block 3%, DT40 TDP1 CPT inconclusive, Giardia kill 14, IL1B secr inh inconclusive and ELG1 DNA repair inconclusive.
Screening Cc1ccc(NC(=O)CN2C(=O)c3ccccc3Sc3ncccc32)c(C)c1 returned TDP1 cell noCPT 23µM*, TDP1 block 5% and DT40 TDP1 CPT 23µM*.
`NNC(=O)c1sc(-c2ccccc2)cc1N` gave TDP1 cell noCPT inconclusive, TDP1 block -1%, DT40 TDP1 CPT inconclusive, Giardia kill -2, IL1B secr inh -54* and ELG1 DNA repair -5%.
For COc1ccc2c(c1)c1nnc(SCCN3CCOCC3)nc1n2C the results were TDP1 cell noCPT 16µM*, DT40 TDP1 CPT inconclusive and Giardia kill 10.
CCC(=O)Nc1ccc(/C=C(\C(C)=O)C(=O)c2ccccc2)cc1 was read as TDP1 cell noCPT 23µM*, DT40 TDP1 CPT inconclusive, Giardia kill 3, IL1B secr inh -98* and ELG1 DNA repair inconclusive.
Screening COc1ccc(Br)cc1CN(C)CC(=O)Nc1c(Cl)cccc1Cl returned TDP1 cell noCPT 23µM*, TDP1 block 5%, DT40 TDP1 CPT inconclusive, Giardia kill 4, IL1B secr inh inconclusive and ELG1 DNA repair -4%.
`CC(c1ccccc1)N1C(=O)c2ccc(C(=O)Nc3ccc(Br)cc3C(=O)O)cc2C1=O` (stereo not drawn) gave TDP1 cell noCPT inconclusive, TDP1 block 2%, DT40 TDP1 CPT 2.1µM*, Giardia kill -18, IL1B secr inh 14 and ELG1 DNA repair -2%.
COc1cccc(CNC(=O)C(C)n2ccc3cc(S(=O)(=O)N4CCCCCC4)ccc32)c1 (stereo not drawn) was read as TDP1 cell noCPT 15µM*, TDP1 block 4%, DT40 TDP1 CPT 5.2µM*, Giardia kill 3, IL1B secr inh -27 and ELG1 DNA repair -18%.
O=C(O)c1ccccc1C(=O)Nc1ccc(-c2csc(-c3ccccc3)n2)cc1 was read as TDP1 cell noCPT 9%, TDP1 block 0%, DT40 TDP1 CPT 28%, Giardia kill -25, IL1B secr inh -25 and ELG1 DNA repair inconclusive.
CCN(CC)S(=O)(=O)c1ccc2c(c1)nc(CN(C)C(=O)c1cccc(Cl)c1)n2C was read as TDP1 cell noCPT -27%, TDP1 block -4% and DT40 TDP1 CPT inconclusive.
`COc1ccc(-c2oc3ncn4nc(COc5ccccc5C)nc4c3c2-c2ccc(OC)cc2)cc1` gave TDP1 cell noCPT 2%, TDP1 block 2%[2.28 µM] and DT40 TDP1 CPT 2%.
For C=CC[C@H](CC(=O)N(CCO)Cc1ccccc1)C(=O)N[C@H](COC(=O)[C@@H](CC=C)Cc1ccc(F)cc1)Cc1c[nH]c2ccccc12 the results were TDP1 cell noCPT inconclusive, TDP1 block 5%, DT40 TDP1 CPT inconclusive, Giardia kill -16, IL1B secr inh -56* and ELG1 DNA repair 23µM*.
CC[n+]1ccc(C[n+]2ccccc2)c2ccccc21 was read as TDP1 cell noCPT -25%, TDP1 block 22µM*, DT40 TDP1 CPT 0%, Giardia kill -25, IL1B secr inh 15 and ELG1 DNA repair 1%.

Assay outcomes from PubChem.
